The values below come from PubChem BioAssay.

Each structure is given as a SMILES string. For some assays here: Results with a measured potency or affinity are listed apart. Calls of active or inactive are those of the source.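 How the source made its calls, unless noted: active means signal rise over 3 SD above mean of control wells given weak agonist, in both repeats and first screen; inactive means the rest.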

Assay [1] has as its system TRPC4 beta (transient receptor potential cation channel C4), mouse. Nature of the assay: activators of mouse TRPC4 channel, confirmation, cell-based, Fluo4 calcium, HEK293 TRPC4beta/mu-opioid, duplicates, 10 µM (AID 2426;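 active means fluorescence ratio normalized to control raised more than 50% in primary screen plus both repeat runs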). Conditions: Fluo4 calcium fluorescence, at 10 µM; stronger effect = higher value.
Assay [2] relates to transient receptor potential cation channel C4 beta (TRPC4), mouse. Nature of the assay: activators of mouse TRPC4 channel, confirmation, cell-based, second round, Fluo4, HEK293 TRPC4beta/mu-opioid, 1 µM (AID 2461;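 active means primary screen active and over 50% activation in each of two duplicate runs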). Conditions: Fluo4 calcium fluorescence, at 1 µM; stronger effect = higher value.
Assay [3] has as its system TRPC4 (transient receptor potential cation channel C4 beta), mouse. The experiment in a line: positive allosteric modulators of mouse TRPC4, confirmation, cell-based, second round, Fluo-4, HEK293 TRPC4beta/mu-opioid, 1 µM (AID 2554;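 active means primary screen hit whose fluorescence ratio, in both repeats, exceeds the weak agonist control mean by 3 SD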). The following applies: DAMGO EC20, Fluo-4 calcium flux, at 1 µM; stronger effect = higher value. A general note: Calcium flux is commonly read through the fluorescence of an indicator in the cells.

For assay [4], the system named is TRPC4 beta (transient receptor potential cation channel C4), mouse. Nature of the assay: positive allosteric modulators of mouse TRPC4, confirmation, cell-based, Fluo-4, HEK293 TRPC4beta/mu-opioid (AID 2555;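 active means primary screen hit whose calcium fluorescence ratio, in both repeats, exceeds the weak agonist control mean by 3 SD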). Conditions: DAMGO EC20, Fluo-4 calcium flux, at 10 µM; stronger effect = higher value.
Assay [5] has as its target Short transient receptor potential channel 4 (Mus musculus) (UniProt Q9QUQ5). Nature of the assay: inhibitors of mouse TRPC4 channel, confirmation, cell-based, Fluo4, HEK293 TRPC4beta/mu-opioid (AID 2636;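 active means calcium signal cut by more than 3 SD below the full-agonist control yet still positive, in both repeats and the earlier primary screen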). The following applies: DAMGO, Fluo4 calcium flux, at 10 µM; stronger effect = higher value.
For assay [6] the target is unchanged. The experiment in a line: inhibitors of mouse TRPC4 channel, confirmation, cell-based, second round, Fluo4, HEK293 TRPC4beta/mu-opioid, 1 µM (AID 2637;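 active means calcium signal ratio cut to more than 3 SD under the fully stimulated control mean yet still positive, in both repeats and the primary screen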;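 on inhibition: percent of integrated ratio relative to wells lacking test compound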). The following applies: Fluo4 calcium flux, DAMGO, at 1 µM; stronger effect = higher value.
Assay [7] shares this target. Nature of the assay: mouse TRPC4 channel activators, dose response, cell-based, HEK293 TRPC4/mu-opioid, Fluo-4 calcium (AID 434937;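 active means primary screen activator hit with a dose response curve and TRPC4 channel activation at any tested dose; inactive means no activation, no dose response, or not a primary hit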).
Assay [8] has the same target. Nature of the assay: TRPC4 positive allosteric modulators, dose response, cell-based, HEK293 TRPC4/mu-opioid, Fluo-4 calcium, EC20 DAMGO (AID 434941;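 active means earlier screen potentiator hit that boosts the TRPC4 ion channel at some dose, with a dose response; inactive means no potentiation, no dose response, or not a prior hit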;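 further: calcium entry triggered by an EC20 dose of DAMGO at the co-expressed mu-opioid receptor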).
Assay [9] addresses Short transient receptor potential channel 6 (Mus musculus) (UniProt Q61143). Nature of the assay: inhibition of mouse TRPC6 channel, confirmation, selectivity assay for TRPC4 inhibitor project, cell-based, HEK293, membrane potential dye, duplicate (AID 434948;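 active means active in primary screen and both duplicates, each dropping signal beyond three positive-control SD with fluorescence still positive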). The following applies: HEK293 TRPC6, membrane potential dye fluorescence, at 10 µM, stimulated with maximal-effect acetylcholine; stronger effect = higher value.

Assay [10] has the same target. Nature of the assay: activation of mouse TRPC6 channel, confirmation, selectivity assay for TRPC4 activator project, cell-based, HEK293, membrane potential dye, duplicate (AID 434950;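 active means membrane potential signal rise above negative control mean plus 3 SD in both duplicates, also active in the earlier TRPC4 screen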). The following applies: HEK293 TRPC6, membrane potential fluorescence, at 10 µM; stronger effect = higher value.
The target is the same in assay [11]. The experiment in a line: TRPC6 potentiation by TRPC4 potentiator hits, confirmation, selectivity assay for TRPC4 potentiator project, HEK293 cells, membrane potential dye, duplicate (AID 434952;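 active means compound raising the membrane signal above positive-control mean plus 3 SD in both repeats, and a primary screen hit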). The following applies: HEK293 TRPC6, membrane potential dye fluorescence, at 10 µM, maximal acetylcholine added after compound; stronger effect = higher value.
Assay [12] deals with Short transient receptor potential channel 4 (Mus musculus) (UniProt Q9QUQ5). Nature of the assay: calcium flux activators in TRPC4/5HT1a cells, counter-screen for TRPC4 activator project, cell-based, second counter screen, HEK293 TRPC4/5HT1a, Fluo-4 (AID 434977;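 active means calcium signal rise above buffer-control mean plus 5 SD in both duplicates, and also a hit in the primary screen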). Conditions: Fluo-4 calcium flux, at 10 µM; stronger effect = higher value.
Chain of Short transient receptor potential channel 4 (Mus musculus) (Q9QUQ5 whole entry, looked up): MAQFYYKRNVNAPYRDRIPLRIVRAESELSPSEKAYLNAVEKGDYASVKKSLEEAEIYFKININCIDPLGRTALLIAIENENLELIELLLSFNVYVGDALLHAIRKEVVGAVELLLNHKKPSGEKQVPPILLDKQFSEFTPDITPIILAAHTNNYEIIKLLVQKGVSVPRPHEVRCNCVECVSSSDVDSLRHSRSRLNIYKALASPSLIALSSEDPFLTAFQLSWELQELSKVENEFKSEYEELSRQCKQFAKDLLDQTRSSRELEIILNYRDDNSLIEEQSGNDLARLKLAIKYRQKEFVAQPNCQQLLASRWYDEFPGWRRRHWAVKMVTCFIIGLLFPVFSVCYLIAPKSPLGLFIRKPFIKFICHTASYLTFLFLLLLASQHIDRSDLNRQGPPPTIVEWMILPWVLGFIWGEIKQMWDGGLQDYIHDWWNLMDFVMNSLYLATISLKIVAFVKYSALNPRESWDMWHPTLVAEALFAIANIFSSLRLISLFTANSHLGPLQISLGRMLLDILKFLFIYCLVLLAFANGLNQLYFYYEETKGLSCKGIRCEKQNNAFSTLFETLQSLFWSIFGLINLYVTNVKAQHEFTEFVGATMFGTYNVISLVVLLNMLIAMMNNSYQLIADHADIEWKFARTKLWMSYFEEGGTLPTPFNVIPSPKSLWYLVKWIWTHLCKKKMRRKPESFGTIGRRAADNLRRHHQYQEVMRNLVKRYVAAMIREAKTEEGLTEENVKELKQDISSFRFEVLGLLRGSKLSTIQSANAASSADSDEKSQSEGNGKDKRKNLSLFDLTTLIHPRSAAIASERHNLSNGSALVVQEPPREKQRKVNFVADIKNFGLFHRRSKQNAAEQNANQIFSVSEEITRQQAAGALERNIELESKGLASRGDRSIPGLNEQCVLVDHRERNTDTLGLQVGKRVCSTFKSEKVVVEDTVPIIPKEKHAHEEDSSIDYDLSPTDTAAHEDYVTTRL
Assay [13] in a line: calcium flux inhibitors in TRPC4/5HT1a cells, confirmation, counter-screen for TRPC4 inhibitor project, cell-based, second counter screen, HEK293 TRPC4/5HT1a, Fluo-4 (AID 434978;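 active means primary screen active whose calcium signal fell more than 3 SD beyond the full-serotonin control mean in both duplicate plates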). The following applies: Fluo-4 calcium flux, at 10 µM, serotonin added to trigger calcium flux; stronger effect = higher value.
Assay [14] relates to TRPC4 (mouse), co-expressed with 5HT1a in HEK293. The experiment in a line: calcium flux potentiators in TRPC4/5HT1a cells, confirmation, counter-screen for TRPC4 potentiator project, cell-based, second counter screen, HEK293 TRPC4/5HT1a, Fluo-4 (AID 434979). Conditions: Fluo-4 calcium flux, at 10 µM, serotonin added at its EC20 dose; stronger effect = higher value.
A short description of assay [15]: calcium flux activation in mu-opioid HEK293 cells, confirmation, counter-screen for TRPC4 activator project, cell-based, HEK293 mu-opioid receptor line (AID 449723;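 active means hit in primary screen, with calcium signal over 5 SD above buffer well mean in both duplicates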;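 further: counter screen cells carry the mu-opioid receptor alone and lack TRPC4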). Conditions: Fluo-4 calcium fluorescence, at 10 µM; stronger effect = higher value.
The nature of assay [16]: calcium flux enhancement in mu-opioid HEK293 cells, confirmation, counter-screen for TRPC4 allosteric potentiator project, cell-based, HEK293 mu-opioid receptor line (AID 449724;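 active means calcium signal rise more than 3 SD above the low-dose agonist control mean, in both duplicate plates and the primary screen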;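 further: HEK293 cells carrying mu-opioid receptor only with no TRPC4 channel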). The following applies: Fluo-4 calcium flux, at 10 µM, compound added before EC20 DAMGO stimulus; stronger effect = higher value.

Chain of Short transient receptor potential channel 6 (Mus musculus) (Q61143 whole entry, looked up): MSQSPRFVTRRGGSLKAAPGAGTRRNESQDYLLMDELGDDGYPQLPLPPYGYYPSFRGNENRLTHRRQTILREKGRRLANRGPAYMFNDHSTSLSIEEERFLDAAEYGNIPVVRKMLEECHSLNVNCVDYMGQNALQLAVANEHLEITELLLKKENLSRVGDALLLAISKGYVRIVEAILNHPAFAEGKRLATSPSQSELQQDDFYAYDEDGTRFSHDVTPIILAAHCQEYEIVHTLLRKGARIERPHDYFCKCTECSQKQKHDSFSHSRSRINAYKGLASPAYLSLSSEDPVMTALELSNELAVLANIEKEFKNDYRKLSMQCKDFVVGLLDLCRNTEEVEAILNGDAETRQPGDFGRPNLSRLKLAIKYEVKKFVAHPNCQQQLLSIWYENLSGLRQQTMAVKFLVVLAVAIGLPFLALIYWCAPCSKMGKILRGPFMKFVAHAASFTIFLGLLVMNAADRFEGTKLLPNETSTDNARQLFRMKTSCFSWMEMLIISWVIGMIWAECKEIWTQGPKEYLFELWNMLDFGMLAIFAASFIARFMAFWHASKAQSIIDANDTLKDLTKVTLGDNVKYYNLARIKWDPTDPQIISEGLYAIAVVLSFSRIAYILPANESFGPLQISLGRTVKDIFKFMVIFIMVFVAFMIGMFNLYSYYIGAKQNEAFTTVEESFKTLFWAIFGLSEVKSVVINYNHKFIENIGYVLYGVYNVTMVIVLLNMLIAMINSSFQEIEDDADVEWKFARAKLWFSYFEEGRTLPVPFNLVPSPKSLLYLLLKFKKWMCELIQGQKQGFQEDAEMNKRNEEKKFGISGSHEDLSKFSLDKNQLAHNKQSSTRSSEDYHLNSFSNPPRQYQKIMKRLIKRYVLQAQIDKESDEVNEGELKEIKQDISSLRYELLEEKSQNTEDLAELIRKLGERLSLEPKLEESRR

By inhibition is commonly meant how much of the control response was suppressed. As for `CSc1nc(N2CCOCC2)c2c3c(sc2n1)CCCC3`, the result in assay [1], in [2], in assay [3], in assay [4], in [6] and in assay [7] was inactive. Also, the outcome in assay [8], in assay [9], in assay [10], in assay [11], in [12] and in assay [14] was inactive. For the same compound, the result in [15] and in assay [16] was inactive. In addition, the inhibition in assay [5] was 75% (active); in assay [13], 37.5% (active).
Take `CCOC(=O)c1c(NC(=O)C(C)Sc2nnc(C)c(=O)[nH]2)sc2c1CCCC2` (stereo not drawn): the outcome in [1], in assay [2], in assay [3], in assay [4], in assay [7] and in [8] was inactive. Besides, the outcome in assay [9], in [10], in assay [11], in [12], in [14] and in assay [15] was inactive. Moreover, in assay [16], the outcome was inactive. The inhibition in [5] was 77% (active); in [6], 87% (active); in assay [13], 28.1% (active).
With `CC(OCC(O)CN(C)CCOc1ccccc1)c1ccc(Cl)cc1` (stereo not drawn), the outcome in assay [1], in assay [2], in [3], in [4], in [7] and in [8] was inactive. The result in assay [9], in [10], in assay [11], in assay [12], in assay [14] and in assay [15] was inactive. The result in [16] was inactive. Besides, the inhibition in assay [5] is 94% (active); in assay [6] it was 44% (active); in [13] it was 22.2% (active).
As to `CNc1nc(SCc2ccccc2Cl)nc2c1CCCC2`, the result in [1], in assay [2], in assay [3], in assay [4], in assay [6] and in assay [7] was inactive. Also, the result in assay [8], in assay [9], in assay [10], in assay [11], in assay [12] and in [14] was inactive. Moreover, the outcome in assay [15] and in assay [16] was inactive. The inhibition is 90% (active) in assay [5] and 13.9% (active) in assay [13].
For the compound `Cc1cc(CN2CCCC(C(=O)Nc3ccc(-c4nc5ccccc5[nH]4)cc3)C2)n[nH]1` (stereo not drawn), the result in assay [1], in assay [2], in assay [3], in assay [4], in assay [7] and in [8] was inactive. Moreover, the outcome in assay [9], in assay [10], in assay [11], in [12], in assay [14] and in [15] was inactive. For the same compound, the outcome in assay [16] was inactive. Besides, the inhibition in assay [5] was 77% (active); in assay [6] it was 61% (active); in assay [13] it was 37.2% (active).
Turning to `OC1(c2cccs2)CN(c2ccc(Cl)cc2)C2=[N+]1CCCC2` (stereo not drawn), the outcome in assay [1], in assay [2], in assay [3], in assay [4], in assay [6] and in assay [7] was inactive. In addition, the outcome in assay [8], in assay [9], in assay [10], in assay [11], in [12] and in assay [14] was inactive. In addition, the result in [15] and in [16] was inactive. The inhibition in assay [5] is 72% (active); in assay [13], 35.1% (active).
On to `Cc1cc2cc(C#N)c(NCCNC(=S)NCCCN3CCOCC3)nc2cc1C`, for which the result in assay [1], in assay [2], in assay [3], in assay [4], in assay [6] and in assay [7] was inactive. The outcome in [8], in assay [9], in assay [10], in assay [11], in assay [12] and in assay [14] was inactive. Further, the outcome in [15] and in assay [16] was inactive. Also, the inhibition in [5] was 94% (active); in assay [13] it was 26.6% (active).
In the case of `COC(=O)CSc1nnc2n(-c3ccc(OC)cc3)c(=O)c3c4c(sc3n12)CCCCC4`, the result in assay [1], in assay [2], in [3], in assay [4], in assay [6] and in [7] was inactive. Besides, the result in assay [8], in assay [9], in [10], in assay [11], in [12] and in assay [14] was inactive. Also, the outcome in assay [15] and in [16] was inactive. Moreover, the figures for the inhibition in assay [5] and in assay [13] were 95% (active) and 23% (active), respectively.
